This passage reports Potency results from PubChem BioAssay AID602365 (National Center for Advancing Translational Sciences (NCATS), 2012).

Inconclusive results are not listed. Where a call stands in place of a potency, no number is given. Calls of active or inactive are those of the source. Calls come from the whole dose curve; as a rule, active = well fitted inhibition curve with a large enough effect; inconclusive = small, poorly fitted or top-dose-only effect; inactive = flat fitted curve, though single readings scatter.

In this experiment the target is Luciferin 4-monooxygenase (Photinus pyralis) (UniProt P08659). The experiment in a line: FLuc inhibitory activity for the follow-up compounds in a biochemical assay with 1mM D-luciferin. To be noted: purified FLuc, luminescence; series mostly up to 57.5 µM. From the text: NCGC Assay Overview: Firefly (Photinus pyralis) luciferase is one of the most commonly used transcriptional reporters. It is considered one of the more dynamically responsive reporters - that is, responsive to changes in reporter transcription - as it requires no post-translational modifications and is enzymatically active directly after protein synthesis (Wood, 1998). With no endogenous expression in mammalian cells and without the requirement of external excitation, it offers very little background signal, thus generally providing excellent signal to background for most assays. Previous profiling work to determine the prevalence of compounds that affect FLuc enzymatic activity (PubChem AID 411) identified that ~3% of the MLSMR library (then at ~72K) inhibited FLuc. […] Of the compounds identified in this profile that inhibited FLuc, 151 compounds were selected for further analysis, in an effort to better understand their mode of inhibiting FLuc. The assay described here was to determine the activity of the compounds in a FLuc assay that contained a KM concentration of ATP and a high concentration (1mM) of D-luciferin.
Luciferin 4-monooxygenase (Photinus pyralis), sequence (P08659 whole entry, looked up): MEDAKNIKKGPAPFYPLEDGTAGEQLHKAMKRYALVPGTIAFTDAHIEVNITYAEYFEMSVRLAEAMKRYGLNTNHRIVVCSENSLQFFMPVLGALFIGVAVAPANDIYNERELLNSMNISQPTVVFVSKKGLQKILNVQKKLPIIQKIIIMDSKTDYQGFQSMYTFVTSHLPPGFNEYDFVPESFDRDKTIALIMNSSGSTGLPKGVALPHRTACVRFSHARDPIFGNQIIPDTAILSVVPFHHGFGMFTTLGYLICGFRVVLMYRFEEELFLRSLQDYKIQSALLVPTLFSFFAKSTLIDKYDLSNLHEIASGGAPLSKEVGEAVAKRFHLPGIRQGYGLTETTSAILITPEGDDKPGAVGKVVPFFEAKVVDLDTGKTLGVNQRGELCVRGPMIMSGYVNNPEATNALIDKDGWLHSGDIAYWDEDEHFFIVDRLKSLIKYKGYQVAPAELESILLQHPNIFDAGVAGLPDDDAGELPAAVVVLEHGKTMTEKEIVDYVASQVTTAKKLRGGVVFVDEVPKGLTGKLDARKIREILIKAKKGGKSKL
NCGC Assay Protocol Summary: Reagents: 50mM Tris acetate, pH 7.5; 10mM Mg acetate; 1mM D-luciferin (Sigma #L9504); 10uM ATP; 0.01% Tween-20; 0.05% BSA; 10nM P. pyralis luciferase (Sigma #L9506) Control compounds used were two known firefly luciferase inhibitors (3-(5-(3-chlorophenyl)-1,2,4-oxadiazol-3-yl)benzoic acid and 5-(2-fluorophenyl)-3-phenyl-1,2,4-oxadiazole), and DMSO. Three microliters containing firefly luciferase substrates in buffer (final concentrations: 50mM Tris acetate, pH 7.5, 10mM Mg acetate, 0.01% Tween-20, 0.05% BSA, 1mM D-luciferin, 10uM ATP) are dispensed into each well of a Greiner white, solid-bottom 1536-well format plate using a flying reagent dispenser (FRD). These assay plates were then treated with 23nL of compound or DMSO using a Kalypsys pin tool, which allows for delivery of a 12-point intraplate titration of each compound to the assay plate (quantitative HTS), with a final compound concentrations ranging from approximately ~60uM to 0.3nM. One microliter of firefly luciferase in […] Tris-acetate buffer was then delivered by FRD to each well for a final enzyme concentration of 10nM. Luciferase activity was then measured using a ViewLux CCD imager (PerkinElmer), with an average exposure time of 2-30 seconds (2X binning, medium/high gain).
Turning to `COc1ccc2nc(NC(=O)c3nc(S(=O)(=O)Cc4ccc(C)cc4)ncc3Cl)sc2c1`, the Potency result was “inactive”. Regarding `Nc1ccc(-c2nc3cc(N)ccc3s2)cc1`, the Potency is 18300 nM (active). As for `CC(C)c1ccc(-c2nc3ccccc3s2)cc1`, the Potency is 183 nM (active).

Take `Nc1ccc2nc(-c3ccccc3)sc2c1`: the Potency is 919 nM (active).

Regarding `Cc1c(C)c2ccc(OCC(=O)Nc3ccccn3)c(C)c2oc1=O`, the Potency is 91.9 nM (active). On to `O=C(O)c1ccc(NC(=O)c2cccc(NC(=O)c3cccs3)c2)cc1`, for which the Potency was 32600 nM (active).

For `O=C(COC(=O)c1ccccc1[N+](=O)[O-])c1ccc2c(c1)OCO2`, the Potency is 46.1 nM (active). On to `O=C(Nc1ccccc1C(=O)O)c1cc(S(=O)(=O)NCc2ccccc2)ccc1Cl`, for which the Potency entry was “inactive”. For `O=C(Cc1ccccc1)Nc1ccccc1C(=O)Nc1ccc(C(=O)O)cc1`, the Potency result is “inactive”. For the molecule `O=C(O)c1ccc(NC(=O)c2cccc(C(=O)Nc3ccc(C(=O)O)cc3)c2)cc1`, the Potency result is “inactive”. Regarding `Cc1cccc(NS(=O)(=O)c2cccc(C(=O)Nc3cccc(C(=O)O)c3)c2)c1`, the Potency entry is “inactive”. `Cc1ccc(C(=O)Nc2ccc(C(=O)O)cc2)cc1S(=O)(=O)Nc1ccccc1`: the Potency result was “inactive”. For `CCOc1ccc2nc(NC(=O)c3ccccn3)sc2c1`, the Potency was 2060 nM (active). The result for `Nc1ccc(-c2nc3ccc(C(=O)O)cc3s2)cc1` reads 1160 nM (active); that for `Cc1ccc2sc(-c3ccc(N)cc3)nc2c1`, 517 nM (active); that for `O=C(Nc1ccccc1C(=O)O)c1cc(S(=O)(=O)Nc2ccccc2)ccc1Cl`, “inactive”. As to `O=C(O)c1cccc(NC(=O)c2ccccc2NC(=O)c2ccco2)c1`, the Potency result is “inactive”. As for `Cc1ccc(S(=O)(=O)N2CCOCC2)cc1C(=O)Nc1ccccc1C(=O)O`, the Potency result was “inactive”.

As to `NC(=O)Cc1ccc2sc(-c3ccccc3)nc2c1`, the Potency was 13000 nM (active). As to `CN(C)S(=O)(=O)c1ccc(C(=O)Nc2cccc(C(=O)O)c2)cc1`, the Potency entry was “inactive”. The result for `COc1cc(OC)cc(-c2nc3ccccc3s2)c1` reads 18300 nM (active); that for `CCOc1c(Cl)cc(C(=O)Nc2ccccc2C(=O)O)cc1Cl`, 16300 nM (active); that for `COc1ccc(C(=O)Nc2ccccc2-c2nc3ccccc3s2)c(OC)c1`, “inactive”. Consider `COc1cccc(-c2nc3ccccc3s2)c1`, for which the Potency was 5170 nM (active). In the case of `CCOc1ccc2nc(NC(=O)c3ccoc3C)sc2c1`, the Potency was 2910 nM (active). Take `COc1cc(OC)cc(C(=O)Nc2ccc(-c3nc4ccccc4s3)c(C)c2)c1`: the Potency result was “inactive”.

Regarding `C/C(=N\NC(=O)c1ccccc1NC(=O)c1ccc(Cl)cc1)c1ccncc1`, the Potency was 51.7 nM (active). As to `CC(C)C(=O)Nc1cccc(C(=O)Nc2ccccc2C(=O)O)c1`, the Potency is 18300 nM (active). Turning to `O=C(Nc1ccc(Cl)cc1-c1nc2ccccc2s1)c1ccco1`, the Potency result was “inactive”. As for `CCOc1ccc(C(=O)Nc2cccc(C(=O)O)c2)cc1Cl`, the Potency is 6510 nM (active).

On to `CCOC(=O)N1CCN(CC(=O)Nc2nc3ccc(OC)cc3s2)CC1`, for which the Potency result was “inactive”. In the case of `COc1ccc(-c2nc3ccccc3s2)cc1O` it was 651 nM (active); in that of `Cc1c(NC(=O)c2cc(-n3cnnc3)ccc2Cl)cccc1-c1nc2ccccc2s1`, 919 nM (active).

For `COc1cc(C(=O)Nc2cc(C)c(O)c(-c3nc4ccccc4s3)c2)cc(OC)c1OC`, the Potency result was “inactive”. Regarding `COc1ccc2nc(NC(=O)CCc3ccc(OC)c(OC)c3)sc2c1`, the Potency entry is “inactive”. Regarding `O=C(O)c1ccc(NC(=O)c2cc(S(=O)(=O)N3CCCCC3)c(Cl)cc2Cl)cc1`, the Potency result is “inactive”. For `O=C(Nc1ccccc1C(=O)O)c1cccc(S(=O)(=O)Nc2ccc(Br)cc2)c1`, the Potency result is “inactive”. Regarding `CCCC(=O)Nc1nc2ccc(OCC)cc2s1`, the Potency was 29100 nM (active).

Turning to `CC(C)Oc1ccc(C(=O)Nc2ccc(-c3nc4ccccc4s3)cc2)cc1`, the Potency entry was “inactive”. Regarding `O=C(Nc1ccccc1-c1nc2ccccc2s1)c1ccc(Br)o1`, the Potency entry is “inactive”.
